From PubChem BioAssay AID651604 (The Scripps Research Institute Molecular Screening Center, 2012) come the findings set out here.

The whole screen tested about 1,500 compounds, of which about 1,400 (93%) were called active. So high a share suggests a set chosen from earlier hits. A selection follows. A number with no mark means an inactive call. Rule as the data show it: active = inhibition above about 9.5%; inactive = the rest.

The experiment can be described thus: PGV04 antibody small-molecule binding – biochemical, TR-FRET, distinct HIV envelope site, counter-screen for PG9 antibody binder project (AID 651604). Particulars: TR-FRET PGV04 antibody-gp120 binding, at 6.7 µM, active compounds read high.
Regarding `COc1ccc(Cl)cc1NC(=O)Cn1nc(-c2ccc(C)cc2)n(C)c1=S`, the inhibition is 26.6% (active). For `CCc1ccc(NC(=O)CSc2nnc(-c3cnccn3)n2Cc2ccco2)cc1`, the inhibition is 29.1% (active). As for `CCOc1cc2ccccc2cc1C(=O)Nc1ccccn1`, the inhibition is 16.9% (active). As for `COc1ccc(-n2nnnc2-c2nc3ccccc3s2)cc1`, the inhibition is 59.6% (active). With `Cc1cc(Br)ccc1NC(=O)c1sc2ncn(CC(=O)N3CCN(c4ccccn4)CC3)c(=O)c2c1C`, the inhibition was 15.6% (active).

In the case of `Cc1nc2cc(NC(=O)CSc3nc4c(C)cccc4cc3C#N)ccc2s1`, the inhibition is 59.1% (active). Consider `O=C(O)CCC(=O)Nc1nc2ccc([N+](=O)[O-])cc2s1`, for which the inhibition is 5.74%. As for `COc1cccc(-n2c(SCC(=O)c3c[nH]c4ccccc34)nc3ccccc3c2=O)c1`, the figure is 32.9% (active); as for `COCCNC(=O)c1cc2c(Br)ccc(Br)c2nc1N`, 20.9% (active).

With `Cc1c(-c2ccccc2)nc(N)c(C#N)c1-c1cccs1`, the inhibition is 27.9% (active). Under `CC1(C)Cc2ccccc2-c2[nH]c(=S)[nH]c(=O)c21` stands 7.23%. Consider `Fc1cc(F)c2nc(Nc3nc4c(F)cccc4s3)sc2c1`, for which the inhibition is 15.5% (active). As for `N#Cc1ccccc1NC(=O)c1cccc(COc2ccc(Cl)cc2Cl)c1`, the inhibition was 24.8% (active).

For `C=CCn1c(=NC(=O)c2cccs2)sc2cc(NC(C)=O)ccc21`, the inhibition was 12.5% (active).

Turning to `CCCCNC(=O)CSc1nc2n[nH]c(C)c2c(=N)n1-c1cccc(Cl)c1C`, the inhibition is 63.2% (active).

For the compound `CC(=O)c1cc(C#N)c(SCC(=O)Nc2nccs2)nc1C`, the inhibition was 51.4% (active).

As to `O=C1COc2ccc(C(=O)COC(=O)c3ccccc3Cl)cc2N1`, the inhibition was 32.6% (active). Consider `S=c1[nH]c2ccccc2c2ccccc12`, for which the inhibition is 11.6% (active). As for `CCCc1nc(SCC(=O)Nc2ccc(S(=O)(=O)N(C)C)cc2)c2ccccc2n1`, the figure is 41% (active). Regarding `CCOC(=O)c1c(C)[nH]c(C(=O)OCC(=O)c2ccc(OC)cc2OC)c1C`, the inhibition was 54.4% (active). In the case of `O=C(N=C1SC2CS(=O)(=O)CC2N1Cc1ccccc1)c1ccccc1` (stereo not drawn), the inhibition is 46.9% (active). With `Cc1cccc(Nc2nc3c(S(=O)(=O)c4ccccc4)nnn3c3ccccc23)c1C`, the inhibition was 34.2% (active). Under `O=C(Nc1nnc(-c2ccccc2F)s1)c1ccccc1F` stands 36.9% (active); under `Cc1ccc(-n2c(SCC(=O)NCCC3=CCCCC3)nc3n[nH]c(C)c3c2=N)cc1Cl`, 27.8% (active); under `O=C1C(=O)N(CCN2CCOCC2)C(c2cccc(Cl)c2)/C1=C(/O)c1ccc2c(c1)OCO2` (stereo not drawn), 42.7% (active). Turning to `CCn1nnc2cc(C(=O)Nc3ccc(C(=O)OC(C)C)cc3)ccc21`, the inhibition is 37% (active).

On to `O=C(NCc1ccc(Cl)cc1)c1cc2c(nc3sccn32)s1`, for which the inhibition was 30.7% (active).

`COc1ccc(CCNC(=O)CSc2nc(-c3ccc(OC)c(OC)c3)ccc2C#N)cc1`: the inhibition is 38.1% (active).

As to `Cc1cc2c(cc1C)N1C(=O)c3cc4ccccc4cc3NC(=O)C1C(=O)N2` (stereo not drawn), the inhibition was 17% (active). For the compound `COC(=O)C1=C(C)N(Cc2ccccc2C(F)(F)F)C(=NCc2ccc(OC)cc2)NC1c1cccc(C(F)(F)F)c1` (stereo not drawn), the inhibition is 6.34%.

With `COc1cccc(NS(=O)(=O)c2ccc3[nH]cc(C(=O)NCCCOC(C)C)c(=O)c3c2)c1`, the inhibition was 19.8% (active). Turning to `COc1cccc(-c2ccc(C#N)c(SCC(=O)NCCc3ccc(Cl)cc3)n2)c1`, the inhibition was 13% (active). As for `CCOc1ccc2cc(C#N)c(SCC(=O)OC)nc2c1`, the inhibition is 65.8% (active).

Consider `N#C/C=C1\Sc2ccccc2C(=O)N1CC(=O)N1CCN(S(=O)(=O)c2ccccc2)CC1`, for which the inhibition was 36.9% (active).

On to `C=CCn1c(=NC(=O)c2ccc(S(=O)(=O)N3CCCC3)cc2)sc2cc(NC(C)=O)ccc21`, for which the inhibition was 43% (active). For the compound `O=C(O)CCCCCNc1ncnc2ccc(Br)cc12`, the inhibition is 30.4% (active). As for `CC(=O)c1sc(NC(=O)CCCOc2ccccc2C)nc1C`, the figure is 29.6% (active). For `CC(=O)c1sc2nc(SCC(=O)N3CCCCC3)[nH]c(=O)c2c1C`, the inhibition was 32.7% (active).

On to `CCOc1cccc(NC(=O)Cn2nc(-c3ccc4c(c3)OCCO4)ccc2=O)c1`, for which the inhibition is 25.3% (active). On to `COc1ccc(-c2c(C)nn3c(N4CCC(C(=O)N5CCCCC5)CC4)cc(C)nc23)cc1OC`, for which the inhibition was 12.2% (active). On to `CC(C)OCCCNC(=O)c1cc(Sc2ccc(F)cc2)nc2ccccc12`, for which the inhibition is 28.9% (active). As for `O=C(Nc1cccc(S(=O)(=O)Nc2ccc(Cl)cc2)c1)c1ccc2c(c1)OCCO2`, the figure is 34.2% (active); as for `N#Cc1c(N)nc2c3c(sc(=N)c2c1N)NC(=O)CC3c1ccccc1Cl` (stereo not drawn), 37% (active); as for `N#Cc1ccccc1Sc1ccccc1C(=O)OCC(=O)NC1CCCCC1`, 45.7% (active).

As to `COC(=O)c1ccc(NC(=S)Nc2cccc(C)n2)cc1`, the inhibition was 16.1% (active). As to `Cn1c(=S)sc2ccc3ccccc3c21`, the inhibition was 15.2% (active). With `Cc1ccc(-c2cc(C(=O)NCc3cn(C)nc3C)c3cc(Br)ccc3n2)cc1`, the inhibition was 25.8% (active). On to `CCOc1ccc(C(=O)COC(=O)c2ccc(-n3cnnn3)cc2)cc1`, for which the inhibition was 34% (active). For the compound `COc1ccc(CC(=O)Nc2ccc(-c3nnc(-c4ccccc4)o3)cc2)cc1`, the inhibition is 24.6% (active).

As for `Cc1nc(-c2ccccc2)sc1-c1nc(-c2ccccc2)ncc1S(=O)(=O)c1ccccc1`, the inhibition is 11.5% (active). With `N#Cc1c(-c2cccs2)nc(SCC(=O)c2ccc(Br)cc2)[nH]c1=O`, the inhibition was 38.1% (active).

`O=C(COC(=O)c1ccc2c(c1)OCCO2)NCc1ccccc1Cl`: the inhibition was 33.7% (active). Turning to `Cc1ccc(-n2ncc3c(=O)n(-c4ccc(C)c(C)c4)c(-c4ccco4)nc32)cc1`, the inhibition was 11.9% (active). On to `CCCOc1ccc(C2C(C(=O)c3ccc(C)o3)=C(O)C(=O)N2CCCn2ccnc2)cc1` (stereo not drawn), for which the inhibition is 65.3% (active). Consider `Cc1cc(C)cc(NC(=O)C2CCCN(S(=O)(=O)c3ccc4[nH]c(=O)ccc4c3)C2)c1` (stereo not drawn), for which the inhibition was 34.2% (active). As for `CCn1c(SCC(=O)Nc2cccc(F)c2)nnc1-c1cc2cc(Br)ccc2o1`, the figure is 58.4% (active).

Turning to `O=C(Oc1ccccc1)Oc1ccc2c(c1)oc(=O)c1ccccc12`, the inhibition was 46.4% (active). With `O=C(Nc1c(Br)cc2c(c1Br)Cc1cc([N+](=O)[O-])ccc1-2)C(Cl)Cl`, the inhibition is 79.2% (active). As for `Cc1nc2nc(SCC(=O)c3ccccc3)[nH]c2cc1Br`, the inhibition is 46.9% (active). In the case of `COc1ccc(-c2csc(NC(=O)c3ccc(N4C(=O)CCC4=O)cc3)n2)cc1OC`, the inhibition was 20.8% (active). For the compound `COCCCNc1nc2c(-c3cccc(C)c3)nnn2c2ccc(Cl)cc12`, the inhibition was 30.7% (active). As for `C=CCOc1cccc(C2C(C(=O)c3ccc(C)o3)=C(O)C(=O)N2CCCn2ccnc2)c1` (stereo not drawn), the inhibition is 22.6% (active). As for `O=C(C1=C(O)C(=O)N(Cc2ccccc2)C1c1ccco1)c1ccco1` (stereo not drawn), the inhibition was 39.4% (active).
